In PubChem BioAssay AID1035475 (Broad Institute, 2014):
Potency and affinity values are given separately. Inconclusive results are not listed. Where a call stands in place of a potency, no number is given. Activity calls are given as the source filed them.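 The calls were made as follows: active = fluorescent signal drops by 40% or more, counted as a hit; inconclusive = no clear call, values can overlap the other calls; inactive = the rest, including any activity in the opposite direction.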

Assay: inhibitors of fibronectin matrix deposition, dose response, AH1F cells, Alexa488-FN fluorescence, cherry-picks (AID 1035475);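 also: AH1F fibroblasts incorporating labeled fibronectin into their extracellular matrix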
Conditions: AH1F fibroblasts, overnight; series mostly up to 35 µM

| SMILES | outcome |
| --- | --- |
| O=C(c1cccnc1)N1C[C@@H]2[C@H](c3ccccc31)[C@@H](CO)N2CC1CCCC1 | inactive |
| C[C@@H]1CN([C@H](C)CO)C(=O)c2cc(NC(=O)CCCN(C)C)ccc2O[C@@H]1CN(C)Cc1ccc(-c2ccccc2)cc1 | inactive |
| C[C@H]1CN([C@@H](C)CO)C(=O)c2cccc(NC(=O)Nc3ccc(C(F)(F)F)cc3)c2O[C@@H]1CN(C)C(=O)Nc1cccc2ccccc12 | inactive |
| CN1c2ccc(-c3ccccc3)cc2[C@H]2[C@H](CCN2C(=O)CN2CCOCC2)[C@H]1CO | inactive |
| N#C[C@H]1[C@H](c2ccccc2C2=CCCCC2)[C@H](CO)N1S(=O)(=O)c1ccccc1 | inactive |
| CO[C@@H]1CN(C)C(=O)c2cc(NC(=O)Nc3cc(Cl)cc(Cl)c3)ccc2OC[C@@H](C)NC[C@@H]1C | inactive |
| COCC(=O)Nc1ccc2c(c1)C(=O)N(C)[C@@H]1CC[C@@H](CC(=O)NCc3ccccc3Cl)O[C@@H]1CO2 | inactive |
| COC(=O)c1cn(CC(=O)NCc2ccco2)c2ccccc12 | inactive |
| Cc1ccc(O)c(-c2cc(-c3cccc(Br)c3)n[nH]2)c1 | inactive |
| COc1ccccc1CC(=O)OC(C)C(=O)Nc1ccc(S(=O)(=O)N2CCCCC2)cc1 (stereo not drawn) | inactive |
| COCC(=O)Nc1ccc2c(c1)C(=O)N(C)[C@@H]1CC[C@@H](CC(=O)NCc3ccccc3Cl)O[C@H]1CO2 | inactive |
| CO[C@H]1CN(C)C(=O)c2ccc(NC(=O)Nc3ccc(Cl)c(Cl)c3)cc2OC[C@H](C)NC[C@H]1C | inactive |
| CO[C@@H]1CN(C)C(=O)c2ccc(NC(=O)c3ccc(-c4ccccc4)cc3)cc2OC[C@@H](C)NC[C@@H]1C | inactive |
